In PubChem BioAssay (NCI):
This is part of a sample that, as a whole, favours compounds with a hit. Of some 83,000 tested, about 20% had one in any assay.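 Activity criterion: percent growth below 10, measured after cells in 96-well plates were exposed to a single compound concentration for 48 hours.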 Active and inactive are the calls of the source.

These compounds were tested on MDA-MB-468 breast (assay: NCI-60 one-dose screen, 48 h (100 = growth as untreated, 0 = no growth, -100 = all killed)). Details: 10 µM unless noted.
In the case of `COc1ccc(-c2cc(C(=O)N3N=C(c4ccc(N)cc4)CC3c3ccc(OC)cc3)c3cc(OC)ccc3n2)cc1` (stereo not given), the growth is reported as 37.6% (inactive).
`CC(C)c1ccc(C(=O)OCCCl)cc1` was tested, and the growth was 111% (inactive).
For `O=C1C2C(c3cccs3)C=C(c3ccc(Cl)cc3)N2C(=S)N1c1ccccc1` (stereo not given), the growth was 79.7% (inactive).
`N#CC1C=CN(CC(N)=O)c2ccc3cccnc3c21` (stereo not given) was tested, and the growth was 96.2% (inactive).
`CCCCCCc1cc(N=Nc2ccc(S(=O)(=O)Nc3cc(C)nc(C)n3)cc2)c(O)cc1O` was tested, and the growth was 102% (inactive).
In the case of `CCCCn1c(=O)[nH]c(N)c(C(c2ccc(F)cc2)c2c(N)[nH]c(=O)n(CCCC)c2=O)c1=O`, the growth is reported as 51.2% (inactive).
`CCc1[nH]nc(-c2ccc(OC)cc2)c1-c1ccccc1OCCN(CC)CC` was tested, and the growth was 87.8% (inactive).
`O=C(O)c1ccc(-n2cc(CNc3cc(F)c(F)c(F)c3)c(-c3ccc(F)cc3)n2)cc1` was tested, and the growth was 115% (inactive).
In the case of `CC(C)CCC[C@@H](C)[C@H]1CCC2C3=CCn4c(=O)ccc(=O)n4C3CC[C@@]21C` (stereo not given in full), the growth is reported as -49% (active).
For `COc1ccc(C2CC(c3ccc(Nc4nc(Nc5ccc(F)cc5)nc(Nc5ccc(Cl)cc5)n4)cc3)=NN2C(C)=O)cc1` (stereo not given), the growth was 104% (inactive).
In the case of `O=S(=O)(O)CCI`, the growth is reported as 91.8% (inactive).
`Cc1ccsc1/C=C/C1=NCCCN1C` was tested, and the growth was 92.4% (inactive).
`Cc1cccc(/C=C2\N=C(c3ccccc3)N(c3ccc(S(N)(=O)=O)cc3)C2=O)c1` was tested, and the growth was 99.2% (inactive).
`COc1ccc(C(=O)C2C(C#N)C(C#N)C3C=Cc4ccccc4N32)cc1` (stereo not given) was tested, and the growth was 16.5% (inactive).
For `O=C(NC1C(O)OC(CO)C(O)C1O)NS(=O)(=O)c1ccc(Cl)cc1` (stereo not given), the growth was 108% (inactive).
With `COc1ccc(-c2csc(NC(=O)c3ccc(Cc4n[nH]c(=O)c5cccnc45)cc3)n2)cc1` the growth was 64.2% (inactive).
With `COc1cccc(Nc2nccc(Nc3ccc4[nH]ncc4c3)n2)c1` the growth was -45.5% (active).
With `C=C1C(=O)O[C@H]2[C@H](O)[C@@H](C)CCC/C(C)=C/CC[C@@]3(C)O[C@@H]3C[C@@H]12` the growth was 61.4% (inactive).
For `O=C(Cn1cc(CN2C(=O)c3ccc([N+](=O)[O-])cc3C2=O)nn1)Nc1ccc(F)cc1Cl`, the growth was 97.9% (inactive).
For `COc1ccc(-c2coc3c(CO)c(O)ccc3c2=O)cc1`, the growth was 82.9% (inactive).
For `O=C1CC(c2ccc3c(c2)OCO3)Nc2ccccc21` (stereo not given), the growth was 2.73% (active).
For `O=C1c2ccccc2C(=O)c2cc(Cn3c[n+](Cc4ccc5ccccc5c4)c4ccccc43)ccc21`, the growth was -27.6% (active).
For `NC1=Nc2ccccc2N(O)N1`, the growth was 102% (inactive).
With `O=C(NS(=O)(=O)c1ccccc1)n1cc(-c2ccncc2)c(-c2ccc(Cl)c(O)c2)n1` the growth was 96.5% (inactive).
`Cc1c(Cl)cccc1NC(=O)CN1CCOCC1` was tested, and the growth was 107% (inactive).
For `COc1cc2c3c(n(CCCNC4CCCC4)c(=O)c2cc1OC)-c1cc2c(cc1C3=O)OCO2`, the growth was 70.9% (inactive).
For `Cc1ccc(C2CC(c3cccc(Nc4ccncc4)c3)=NN2c2ccc(Cl)cc2)cc1` (stereo not given), the growth was -71% (active).
With `CC(=O)N1N=C(CCC(=O)c2nc3ccc([N+](=O)[O-])cc3[nH]2)OC1c1ccc(O)cc1` (stereo not given) the growth was 108% (inactive).
With `CCOC(=O)C(=Cc1ccccc1[N+](=O)[O-])C(=O)OCC` the growth was 34.3% (inactive).
For `Cn1cc(C(=O)NCCC(=N)N)cc1NC(=O)CN=C(N)N`, the growth was 96.7% (inactive).
In the case of `C=C1C(=O)O[C@@H]2[C@H]3[C@H](COC(C)=O)[C@@H](OC(C)=O)C[C@H]3C(=C)[C@@H](O)C[C@@H]12`, the growth is reported as 77% (inactive).
In the case of `O=C1NC(=O)[C@@H](c2cn3c4c(cccc24)CCC3)[C@@H]1c1c[nH]c2ccccc12`, the growth is reported as -0.826% (active).
In the case of `COc1c(N2CC3CCCNC3C2)c(F)cc2c(=O)c(C(=O)N/N=C/c3ccc(N(C)C)cc3)cn(C3CC3)c12` (stereo not given), the growth is reported as 79% (inactive).
`COc1ccc(C(=NNS(=O)(=O)c2ccc(C)cc2)c2ccccc2)cc1OC` was tested, and the growth was 103% (inactive).
With `c1coc([C@@H]2C[C@@H]3Cc4ccc5ccccc5c4N2O3)c1` the growth was 89.7% (inactive).
In the case of `O=C(NNC(=S)Nc1ccccc1)c1cc2ccc1CCc1ccc(cc1)CC2`, the growth is reported as 67% (inactive).
For `COc1ccc(-c2ccc3c4c(cccc24)C(=O)N(N2C(=O)c4cccc5cccc(c45)C2=O)C3=O)cc1`, the growth was 96.5% (inactive).
For `c1ccc(-c2n(Cc3ccc4ccccc4c3)c3ccccc3[n+]2Cc2ccc3ccccc3c2)cc1`, the growth was -35.4% (active).
With `C[C@]12CC[C@H](O)CC1=CC[C@@H]1[C@@H]2CC[C@]2(C)C(c3cccnc3)=CC[C@@H]12` the growth was 15.2% (inactive).
For `COc1cc(NC(=O)CCSc2nc3ccccc3c(=O)n2Cc2ccccc2)cc(OC)c1OC`, the growth was 93.3% (inactive).
